This is one part of a sample in which hits are shown more often than they occur.
IDE exosite inh: exo-site inhibitors of human IDE, primary screen, biochemical, fluorescence anisotropy, probe displacement; 17,000 tested, 6.3% active; AID 1259349, 2017; purified IDE, FL-6b probe fluorescence polarization; stronger effect = lower value; z-score at 20 µM;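 active = z-score of -3 or lower, meaning strong loss of probe binding signal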;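 note: His-tagged human IDE residues 42-1019 made in E. coli with 30 nM FL-6b probe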
The depositor's hits bear a star; ! = a repeat was not active.

SMILES | IDE exosite inh
COc1cccc(C#Cc2ccc([C@@H]3[C@H]4CN(S(=O)(=O)c5ccccc5C)CC(=O)N4[C@H]3CO)cc2)c1 | -0.487
CO[C@H]1CN(C)C(=O)c2ccc(NS(=O)(=O)c3c(C)noc3C)cc2OC[C@@H](C)NC[C@@H]1C | -0.217
O=S(=O)(c1ccc(-c2ccccc2)cc1)N1C[C@@H]2N[C@H](C1)C2c1ccc(-c2ccncc2)cc1 (stereo partly drawn) | 1.08
O=C(c1ccncc1)N1CC(=O)N2[C@@H](CO)[C@H](c3ccc(/C=C/c4ccccc4)cc3)[C@@H]2C1 | -15.9*
C[C@@H]1CCCCO[C@@H](CN(C)S(=O)(=O)c2cn(C)cn2)[C@@H](C)CN([C@H](C)CO)C(=O)c2cc(NC(=O)Nc3cccc4ccccc34)ccc2O1 | -1.12
Cc1cccc(-c2ccc([C@@H]3[C@H]4CN(C(=O)NC5CCCCC5)CC(=O)N4[C@H]3CO)cc2)c1 | -15.8*
O=C(Nc1ccccc1F)N1CCCCN2[C@H](C1)[C@H](c1ccc(C3=CCCC3)cc1)[C@@H]2CO | 4.44
O=C(C1CCC1)N1CC(=O)N2[C@@H](CO)[C@@H](c3ccc(C#CCc4ccccc4)cc3)[C@@H]2C1 | -3.32*
O=C(Nc1ccccc1F)N1CC(=O)N2[C@H](CO)[C@H](c3ccc(C#CC4CCCC4)cc3)[C@H]2C1 | 4.54
O=C(c1ccccn1)N1CC(=O)N2[C@H](CO)[C@H](c3ccc(C#CCc4ccccc4)cc3)[C@@H]2C1 | -1.79
COCC(=O)N1CC(=O)N2[C@H](CO)[C@H](c3ccc(C#Cc4cccnc4)cc3)[C@H]2C1 | 1.98
O=C(Nc1cc(F)ccc1F)N1CC(=O)N2[C@H](C1)[C@@H](c1ccc(-c3cccc(F)c3)cc1)[C@@H]2CO | 0.417
O=C(Nc1ccccc1F)N1CCCCN2[C@@H](CO)[C@H](c3ccc(-c4cccnc4)cc3)[C@@H]2C1 | -0.202
Cc1noc(C)c1NC(=O)N(C)C[C@@H]1OCCCC[C@H](C)Oc2ccc(NC(=O)Nc3ccc(C(F)(F)F)cc3)cc2C(=O)N([C@@H](C)CO)C[C@@H]1C | 0.875
CCC(=O)N1CC(=O)N2[C@@H](CO)[C@H](c3ccc(C#CC(C)C)cc3)[C@@H]2C1 | 2.9
Cn1cnc(S(=O)(=O)N2CCCCN3[C@H](C2)[C@@H](c2ccc(-c4ccccc4F)cc2)[C@@H]3CO)c1 | -0.202
O=C(Nc1cccc(F)c1)N1CC(=O)N2[C@H](CO)[C@@H](c3ccc(C#CC4CC4)cc3)[C@H]2C1 | 0.927
Cn1cnc(S(=O)(=O)N2CCCCN3[C@@H](CO)[C@H](c4ccc(C#CC5CCCC5)cc4)[C@@H]3C2)c1 | 3.29
CS(=O)(=O)N1[C@H](C#N)[C@H](c2ccccc2-c2ccccc2F)[C@H]1CO | -0.992
O=C(c1cccc(F)c1)N1CC(=O)N2[C@H](CO)[C@H](c3ccc(C#Cc4ccc(F)cc4)cc3)[C@H]2C1 | 3.94
COCC(=O)N1CC(=O)N2[C@H](C1)[C@H](c1ccc(-c3ccccc3)cc1)[C@@H]2CO | 3.69
N#C[C@@H]1[C@@H](c2ccc(-c3ccccc3F)cc2)[C@@H](CO)N1C(=O)C1CCC1 | 1.22
O=C(Cc1ccncc1)N1C[C@@H]2N[C@H](C1)C2c1ccc(/C=C/c2ccccc2)cc1 (stereo partly drawn) | -4.58*!
C[C@@H]1CN([C@H](C)CO)C(=O)c2cc(NC(=O)Nc3cccc4ccccc34)ccc2O[C@@H](C)CCCCO[C@H]1CN(C)S(=O)(=O)c1cn(C)cn1 | -1.44
C[C@H](NC(=O)C[C@H]1C=C[C@H](NS(=O)(=O)c2cccc(F)c2)[C@H](CO)O1)c1ccccc1 | 3.3
SMILES | IDE exosite inh
CN(C)C(=O)c1cccc(-c2ccc(C3[C@@H]4CN(Cc5nccs5)C[C@H]3N4)cc2)c1 (stereo partly drawn) | -3.25*!
CO[C@@H]1CN(C)C(=O)c2cc(NC(=O)c3cnccn3)ccc2OC[C@H](C)NC[C@H]1C | -0.0121
COc1cccc(-c2ccc([C@H]3[C@H]4CN(C(=O)c5ccc(F)cc5)CCCCN4[C@H]3CO)cc2)c1 | 1.38
COc1ccccc1-c1ccc([C@@H]2[C@@H](CO)N3CCCCN(S(=O)(=O)c4cn(C)cn4)C[C@@H]23)cc1 | -15.1*
CS(=O)(=O)N1[C@H](CO)[C@@H](c2ccc(C#CC3CC3)cc2)[C@@H]1C#N | 2.85
COc1ccc2c3c(n(C)c2c1)[C@H](CO)N(C(=O)NC(C)C)CC31CCN(Cc2nccs2)CC1 | -1.57
O=C(c1ccccc1F)N1CC(=O)N2[C@H](CO)[C@H](c3ccc(-c4ccc(F)cc4)cc3)[C@@H]2C1 | 0.608
COc1ccc(-c2ccc([C@@H]3[C@@H](C#N)N(C(=O)C4CC4)[C@H]3CO)cc2)cc1 | 1.75
N#C[C@@H]1[C@H](c2ccc(C3=CCCC3)cc2)[C@H](CO)N1C(=O)C1CCC1 | 6.64
CCCC#Cc1ccc([C@H]2[C@@H](CO)N3C(=O)CN(C(=O)Nc4cccc(F)c4)C[C@H]23)cc1 | 0.0101
O=C(CC1CC1)N1CC(=O)N2[C@H](C1)[C@H](c1ccc(C#Cc3ccccc3)cc1)[C@@H]2CO | -15.9*
COc1ccc(-c2ccc3c(c2)[C@@H]2[C@@H](CCN2C(=O)Nc2ccccc2OC)[C@@H](CO)N3C)cc1 | 0.175
Cn1cnc(S(=O)(=O)N2[C@@H]3CNC[C@H]2C3c2ccc(-c3cccnc3)cc2)c1 (stereo partly drawn) | 4.07
Cc1cccc(-c2ccc([C@H]3[C@@H](CO)N4C(=O)CN(C(=O)NC5CCCCC5)C[C@@H]34)cc2)c1 | -10.1*
CC(C)CC#Cc1ccc([C@H]2[C@@H](CO)N3C(=O)CN(C(=O)Nc4ccc(F)cc4)C[C@@H]23)cc1 | 3.39
COCC#Cc1ccc([C@@H]2[C@H](CO)N3C(=O)CN(C(=O)Nc4ccccc4F)C[C@@H]23)cc1 | -0.532
CCCNC(=O)Nc1ccc2c(c1)OC[C@H](C)N(Cc1cncnc1)C[C@@H](C)[C@@H](OC)CN(C)C2=O | 0.901
CO[C@H]1CN(C)C(=O)c2ccc(NS(C)(=O)=O)cc2OC[C@H](C)N(CC2CC2)C[C@H]1C | -0.0899
CN1C(=O)c2cc(NS(=O)(=O)c3cccc(F)c3)ccc2OC[C@@H]2O[C@H](CC(=O)NCCN3CCCCC3)CC[C@H]21 | -0.325
C[C@@H]1CCCCO[C@@H](CN(C)C(=O)Nc2ccccc2)[C@@H](C)CN([C@@H](C)CO)C(=O)c2cc(NC(=O)Nc3ccccc3)ccc2O1 | -0.269
COc1cccc(-c2ccc([C@@H]3[C@H]4CN(Cc5cncnc5)CCCCN4[C@H]3CO)cc2)c1 | -3.94*
O=C(c1ccccn1)N1CC(=O)N2[C@H](CO)[C@H](c3ccc(C#Cc4ccccc4)cc3)[C@@H]2C1 | -5.83*
COc1ccccc1-c1ccc([C@@H]2[C@@H](CO)N3CCCCN(C(=O)CN4CCOCC4)C[C@@H]23)cc1 | -6.52*
COc1cccc(-c2ccc([C@H]3[C@@H](CO)N4CCCCN(C(=O)NC(C)C)C[C@H]34)cc2)c1 | -8.13*
C(=C\c1ccc(C2[C@H]3CNC[C@@H]2N3Cc2cncnc2)cc1)/c1ccccc1 (stereo partly drawn) | 0.522
SMILES | IDE exosite inh
O=C(c1ccc2c(c1)OCO2)N1CC(=O)N2[C@H](CO)[C@H](c3ccc(C#Cc4ccccc4)cc3)[C@H]2C1 | 0.0441
O=C(c1cccc(F)c1)N1CCCCN2[C@@H](CO)[C@H](c3ccc(-c4ccncc4)cc3)[C@@H]2C1 | 1.14
CCC(=O)N1CC(=O)N2[C@@H](CO)[C@H](c3ccc(-c4cccnc4)cc3)[C@@H]2C1 | 1.38
O=C(N[C@H]1C=C[C@H](CC(=O)N2CCN(c3ccccc3)CC2)O[C@H]1CO)c1ccccc1 | 2.19
CCCNC(=O)N1[C@H](C#N)[C@H](c2ccccc2-c2cccc(OC)c2)[C@@H]1CO | 3.59
Fc1ccc(-c2ccc(C3[C@@H]4CN(Cc5cccc(F)c5)C[C@H]3N4)cc2)cc1 (stereo partly drawn) | 3.66
N#C[C@@H]1[C@@H](c2ccccc2)[C@H](CO)N1C(=O)Nc1cccc(F)c1 | 0.401
CCC(=O)N1CC(=O)N2[C@H](CO)[C@H](c3ccc(-c4ccccc4F)cc3)[C@@H]2C1 | -2.07

Assay outcomes (PubChem)
